Source: PubChem (National Center for Advancing Translational Sciences (NCATS))
Only some compounds are listed: those with a hit (about 0.34% of all), similar ones and a draw of the others.
miR-21 reporter – qHTS Assay for Modulators of miRNAs and/orActivators of miR-21; Potency, µM (top dose mostly 38.3 µM), for inactives: at the top dose activity change, positive = activation, hits mostly activators; HeLa miR-21 FLuc reporter, luciferase, 48 h; AID 2288, 2010; 340,000 tested, under 10 active;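 note: % of control where 0% means no effect; miR-21 action dims this reporter so a rising signal means less miR-21 action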
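Using DMEM plus 10% FBS, HeLa miR-21-FLuc cells are incubated with test compounds (final up to about 40uM) for 48 hours; firefly luciferase signal is then imaged following reagent-mediated lysis.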
Vif-A3F inh – qHTS for Inhibitors of Vif-A3F Interactions: qHTS | Potency, µM (titrated, usually from 46.1 µM), inactives show at the highest dose activity, negative = active | 390,000 tested, 0.2% active | AID 602313, 2012 | HeLa A3F-eYFP + Vif (tagged APOBEC3F with the HIV-1 protein that degrades it), YFP fluorescence increase; note: potency is the fitted concentration of half-maximal effect; % of control where 0% means no effect; nearly all actives have a fitted effect of over 65% in size
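HeLa cells stably expressing A3F-eYFP plus Vif, plated and incubated overnight at 37 deg C, then exposed to compounds overnight at 37 deg C. Blocked degradation read as raised yellow fluorescence (Ex 488/Em 500-530).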
Vif-APOBEC3G blk – qHTS for Inhibitors of Vif-A3G Interactions: qHTS. Potency, µM (series often up to 46.1 µM), for inactives: top-dose activity, negative = active, hits mostly inhibitors. HeLa A3G-eYFP + Vif (tagged APOBEC3G with the HIV-1 protein that degrades it), YFP fluorescence, overnight. DNA dC->dU-editing enzyme APOBEC-3G (Homo sapiens), Q9HC16. AID 602310, 2012. 410,000 tested, 0.076% active; note: potency is the fitted concentration of half-maximal effect; % is set by controls: 0 for no effect and ±100 for the full control effect; nearly all actives have a fitted effect of over 60% in size
Target sequence (Q9HC16 whole entry, looked up): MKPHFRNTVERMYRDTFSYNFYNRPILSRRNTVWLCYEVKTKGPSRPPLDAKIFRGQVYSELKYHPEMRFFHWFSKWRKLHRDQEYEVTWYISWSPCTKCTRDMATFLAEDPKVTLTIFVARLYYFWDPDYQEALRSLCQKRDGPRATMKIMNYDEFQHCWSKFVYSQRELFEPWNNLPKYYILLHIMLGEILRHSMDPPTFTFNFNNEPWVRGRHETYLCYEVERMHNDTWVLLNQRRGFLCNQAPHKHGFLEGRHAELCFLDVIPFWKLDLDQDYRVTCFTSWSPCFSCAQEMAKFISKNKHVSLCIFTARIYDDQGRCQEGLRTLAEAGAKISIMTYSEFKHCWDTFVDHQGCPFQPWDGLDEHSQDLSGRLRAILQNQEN
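Read-out is eYFP fluorescence (Ex 488/Em 500-530) from Vif-expressing HeLa A3G-eYFP cells; more signal means A3G escaped Vif-mediated degradation. Cells plated overnight, compound pinned in, incubated overnight at 37 deg C.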
Epigenetic derep – Quantitative High-Throughput Screen for Regulators of Epigenetic Control | murine LDR cells, GFP reporter derepression, 30 h | Potency, µM (highest dose often 53.9 µM), for the others: top-dose GFP activation, hits mostly activators | 280,000 tested, 0.2% active | AID 1865, 2009; note: potency is the fitted concentration of half-maximal effect; % of control where 0% means no effect; nearly all actives have a fitted effect of over 60% in size
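GFP-positive cell count by laser-scanning cytometry (objects 20–120 um) after 30 h, 37 C compound exposure of murine LDR cells; reporter is CMV-GFP integrated at a silenced locus, inducible by HDAC or DNMT inhibitors.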
Numbers without * were called inactive; ? = inconclusive; . = no result shown; [ ] = dose if it differs, or a comment. Calls come from the whole dose curve; as a rule, active = well fitted curve in the direction sought with a large enough effect; inconclusive = small, poorly fitted or top-dose-only effect, or another doubt; inactive = no such curve, though single readings can be large; an effect the other way counts as inactive or inconclusive.

SMILES	miR-21 reporter	Vif-A3F inh	Vif-APOBEC3G blk	Epigenetic derep
CCCOc1cccc(C2c3c(oc4ccc(F)cc4c3=O)C(=O)N2Cc2ccc3c(c2)OCO3)c1 (stereo not given)	0%	4%	2%	2%
CCOC(=O)/C(C#N)=N\Nc1cc(Cl)ccc1OC	0%	10µM*	-5%	?
Cc1ccccc1N(C)S(=O)(=O)c1nnc(NC(=O)C(C)C)s1	-2%	1%	4%	22µM*
COCCN1C(=O)/C(=C/c2ccc(N3CCCC3)cc2C)SC1=S	3%	?	?	2.8µM*
CC(=O)NC(c1cc(Cl)c2cccnc2c1O)C1CC1 (stereo not given)	.	?	5µM*	.
CC(C)CN(c1ccccc1)S(=O)(=O)c1nnc(NC(=O)C2CCCCC2)s1	-47%	1%	5%	28µM*
Cc1ccc(C(=O)Nc2nnc(S(=O)(=O)N(C)Cc3ccc(F)cc3)s2)cc1	-26%	-6%	3%	-2%
CCN1CCN(C(=O)Cn2ncc3c4ccccc4n(Cc4c(C)cc(C)cc4C)c3c2=O)CC1	17%	-31%	0%	-8%
COc1ccc2nc(NS(=O)(=O)c3ccc(C)cc3)c(Nc3cc(Cl)ccc3OC)nc2c1	3%	-896%	-28%	25µM*
O=C1S/C(=C/c2ccc(N3CCOCC3)o2)C(=O)N1Cc1c(F)cccc1Cl	-3%	?	4µM*	2.5µM*
O=C(Nc1c(Cl)cc([N+](=O)[O-])cc1Cl)c1cc(Cl)ccc1O	.	.	-12%	.
COc1ccc(Nc2nc3ccccc3nc2NS(=O)(=O)c2ccc(C)cc2)c(OC)c1	-1%	?	-2%	5%
CCN(c1ccc(N=Cc2c(O)n(Cc3ccc(OC)cc3)c(=O)c3ccccc23)cc1)C(C)C	3%	-869%	?	2µM*
Cc1[nH]c2ccccc2c1/C=C/C(=O)c1ccccc1	-19%	28µM*	?	?
CCN(CC)C(=O)N1CCN(/[N+]([O-])=N/Oc2ccc([N+](=O)[O-])cc2[N+](=O)[O-])CC1	.	.	-8%	.
Oc1ccc(/C=N\Nc2nncc(-c3ccccc3)n2)cc1	-2%	-14%	11µM*	3%
Fc1ccccc1COc1ccc2ccccc2c1CNc1nn[nH]n1	-2%	-20%	?	0%
CC(=O)Oc1ccc(N2C(=O)c3cccc4c([N+](=O)[O-])ccc(c34)C2=O)cc1	1%	22µM*	?	.
COc1ccc(NC(=O)c2ccc(NC(=O)C(C)C)cc2)c([N+](=O)[O-])c1	-5%	10µM*	-9%	14µM*
CC(C)=CC[C@@H](O)C1=CC(=O)c2c(O)ccc(O)c2C1=O	.	.	.	1%
CCCCOC(=O)c1ccc(NC(=O)c2cc(-c3ccccc3)on2)cc1	-8%	-3%	5%	0%
CC1=C(C(=O)Nc2ccccc2)C(c2ccc(C)cc2)N=C(Nc2nc3ccccc3o2)N1 (stereo not given)	-1%	10µM*	?	0%
Cc1ccc(NC(=O)c2sc3ncnc(N(C)C4CCCCC4)c3c2C)cc1	22%	3%	1%	-1%
CCc1ccc(NC(=O)CSc2nnc3[nH]c(=O)cc(-c4ccccc4)n23)cc1	-9%	-12%	10%	0%
O=C1c2cccc3c([N+](=O)[O-])ccc(c23)C(=O)N1c1ccc(Cl)cn1	12%	?	8%	14µM*
SMILES	miR-21 reporter	Vif-A3F inh	Vif-APOBEC3G blk	Epigenetic derep
CCOC(=O)c1ccc(-c2ccc(/C=C(\C#N)C(=O)Nc3cccc(C)c3)o2)cc1	-7%	?	0%	?
COc1cccc(C(=O)Nc2cc(C(=O)NCCc3ccccc3)ccc2Cl)c1	-20%	-14%	-3%	-1%
Cn1cccc1/C=C1\SC(=O)N(c2ccc(O)cc2)C1=O	-46%	25µM*	?	?
Cc1ccc(C)c(C(C)NC(=S)NCc2ccc(F)cc2)c1 (stereo not given)	28%	11µM*	-1%	.
CC(NC(=O)Cn1ncc2c3ccccc3n(Cc3ccc(F)cc3)c2c1=O)c1ccccc1 (stereo not given)	-1%	-15%	-5%	14%
O=C(NCc1cccc(F)c1)c1cccc2c1C(=O)c1ccc(N3CCC(Cc4ccccc4)CC3)cc1S2(=O)=O	.	32µM*	11µM*	.
CC(C)(C)CC(C)(C)N=C1Nc2ccc(Cl)cc2NC12C[C@H]1CCC(=O)N3CC[C@@H](C2)[C@@H]13 (stereo not given in full)	.	.	-8%	.
Cc1cc2nc(/C(C#N)=C\c3ccc(-c4ccccc4C(=O)O)o3)[nH]c2cc1C	-8%	-319%	8%	.
Cc1c(C(=O)O)sc2nc(-c3cccs3)cc(C(F)(F)F)c12	4%	-17%	1%	.
COC(=O)[C@@H]1[C@@H]2C[C@H]3c4[nH]c5cc(OC)ccc5c4CCN3C[C@@H]2C[C@H](OC(=O)c2cc(OC)c(OC)c(OC)c2)[C@H]1OC	.	.	.	8%[16.9 µM]
CC(=O)Nc1ccc(S(=O)(=O)Nc2nc3ccccc3nc2Nc2ccc(N)cc2)cc1	-7%	13µM*	-7%	1%
COc1ccc(NC(=O)c2ccc(NC(=O)CCS(=O)(=O)c3cccs3)cc2)cc1Cl	-6%	2%	-10%	3%
CCOC(=O)c1sc(N)c(C(=O)Nc2ccc(C)cc2C)c1C	.	.	.	0%
O=C(NCc1ccc(OC(F)(F)F)cc1)c1cccc2c1C(=O)c1ccc(N3CCC(Cc4ccccc4)CC3)cc1S2(=O)=O	.	?	-9%	.
COc1cc(Nc2nc3ccccc3n3nnnc23)cc(OC)c1OC	-3%	6.3µM*	?	?
CCOc1ccccc1NC(=O)c1c(NC(=O)Cc2ccc(OC)cc2)sc2c1CCC2	0%	0%	-14%	-2%
CCN1C(=O)/C(=C2/Sc3ccc(OC)cc3N2C)SC1=Nc1cccc(O)c1	-10%	?	10µM*	?
CN1CCN(Cc2cc(Cl)c3cccnc3c2OC(=O)c2cccs2)CC1	27%	?	-1%	3.5µM*
O=C(NCc1cc(C(F)(F)F)ccc1Cl)c1cccc2c1C(=O)c1ccc(N3CCOCC3)cc1S2(=O)=O	.	10µM*	3%	.
COc1cccc(/C(O)=C/c2nc3ccc(C(=O)NCCc4cccc(C)c4)cc3[nH]c2=O)c1	-11%	?	5.6µM*	14µM*
CCOC(=O)C(C(=O)OCC)c1cc(Br)c2noc3c2c1C(=O)c1ccccc1-3	-1%	?	-9%	3.5µM*
CN(C)c1ccc(C(=O)/C=C/c2ccc(Br)cc2)cc1	-24%	-3%	-2%	0%
CC(Oc1ccccc1)C(=O)Nc1ccccc1C(=O)OCc1cc(=O)n2nc(C3CC3)sc2n1 (stereo not given)	-1%	4%	5%	?
Cc1cc(NC(=O)n2ncc3c(C)cccc32)ccc1Br	0%	0%	-4%	1%
COc1ccc(C2c3ccc(O)cc3Oc3ncn4nc(-c5ccco5)nc4c32)cc1OC (stereo not given)	-11%	-26%	-1%	22µM*
COc1ccc2nc(NC(=S)NC(=O)c3ccco3)sc2c1	-55%	10µM*	0%	0%
